Records with an inconclusive call do not appear. Calls of active or inactive are those of the source. Calls come from the whole dose curve; as a rule, active = well fitted inhibition curve with a large enough effect; inconclusive = small, poorly fitted or top-dose-only effect; inactive = flat fitted curve, though single readings scatter.
Columns and labels:
Assay in all cases: Cytotoxic Profiling of Annotated Libraries Using Quantitative High-Throughput Screening (AID 1296008); note: nearly all actives have a fitted effect of over 60% in size
Details in all cases: Five cell lines viability, CellTiter-Glo ATP luminescence, 48-72 h; max response: active compounds read low
CRL-7250 = system: CRL-7250
In short: (§1)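 Cytotoxicity was measured as CellTiter-Glo ATP luminescence, read after 10 min at room temperature. Compound treatment of the cells lasted 48 or 72 hr at 37 degrees Celsius in a qHTS format.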

HaCat = system: HaCat
In short: as §1

KB-3-1 = system: KB-3-1
In short: as §1

NIH3T3 = system: NIH3T3
In short: as §1

Measured: max response
% is set by controls: 0 for no effect and ±100 for the full control effect.

CC1CCC2(C)CCC3(C)C(=CCC4C5(C)CCC(O)C(C)(C(=O)O)C5CCC43C)C2C1C (configuration not stated)
inactive: CRL-7250 | HaCat | KB-3-1 8.86% | NIH3T3 4.66%

CC1CC=C2C1CC1(O)C(=O)CC2(C)C1(C)CO (configuration not stated)
inactive: CRL-7250 | HaCat 4.08% | KB-3-1 | NIH3T3

COc1cc(C[C@@]2(O)CO[C@@H](c3ccc(O[C@@H]4O[C@H](CO)[C@@H](O)[C@H](O)[C@H]4O)c(OC)c3)[C@H]2CO)ccc1O
inactive: CRL-7250 -6.96% | HaCat -8.64% | KB-3-1 1.94% | NIH3T3

COC(=O)C(CC1(O)c2ccccc2N2C(=O)C(C)(C)N(O)C21)n1cnc2ccccc2c1=O (configuration not stated)
inactive: CRL-7250 | HaCat | KB-3-1 0.0146% | NIH3T3 2.61%

CC1=COC(OC2OC(CO)C(O)C(O)C2O)C2C(CO)CC(OC(=O)/C=C/c3ccc(O)cc3)C12 (configuration not stated)
inactive: CRL-7250 0.792% | HaCat 1.84% | KB-3-1 | NIH3T3

C=C[C@]1(C)C[C@@H](OC(=O)CSC2C[C@H]3CC[C@@H](C2)N3C)[C@]2(C)[C@H](C)CC[C@]3(CCC(=O)[C@H]32)[C@@H](C)[C@@H]1O (some centres not stated)
inactive: CRL-7250 -0.484% | HaCat | KB-3-1 -17.7% | NIH3T3

C=C1[C@H](OC(C)=O)[C@H]2[C@@H](OC(C)=O)C(C)C[C@]2(OC(C)=O)C(=O)[C@H](C)/C=C/C(C)(C)C(=O)[C@H](OC(=O)C(C)C)[C@H]1OC(C)=O (some centres not stated)
inactive: CRL-7250 2.65% | HaCat | KB-3-1 | NIH3T3

C=C1CC2C3(C)C(O)CC(=O)C(C)(C)C3C(O)C(OC(C)=O)C2(C)C2C(=O)OC(C)(C(=O)OC)C(=O)C12C (configuration not stated)
inactive: CRL-7250 | HaCat | KB-3-1 | NIH3T3 -16.8%
